Consider 40 molecules from PubChem BioAssay (Tox21).

SMILES strings stand for the structures. Inconclusive results are not listed. A number with no mark means an inactive call. Activity calls are given as the source filed them. Calls follow the shape of the dose curve; as a rule, active = well fitted activation curve with a large enough effect; inconclusive = small, poorly fitted or top-dose-only effect; inactive = flat fitted curve, though single readings scatter.
% is scaled to controls: 0 for no effect and ±100 for the full control effect.

A short description of the test: qHTS assay to identify small molecule phospholipidosis (PLD) inducers (AID 1259344). Particulars: HepG2 phospholipidosis, LipidTOX Red imaging, 24 h; series mostly up to 38.3 µM. From the text:
National Center for Advancing Translational Sciences [NCATS]
Drug-induced Phospholipidosis (PLD) caused by cationic amphiphilic drugs is characterized by the appearance of unicentric or multicentric-lamellar bodies when viewed under electron microscope. Electron microscopy is the gold standard method for PLD detection, however, this method is time-consuming and labor intensive, making it unsuitable for evaluating a large set of compounds. A cell-based phospholipidosis assay has been developed using the LipidTox reagent in HepG2 cells and miniaturized into a 1536-well plate format. Drug induced phospholipid accumulation is stained with the LipidTox dyes in red color which then is determined using an automated high content screening system.
HepG2 cells are dispensed at 900 cells/3 uL/well into Collagen I-coated 1536-well black-wall/clear-bottom assay plates (Greiner Bio-One, Monroe, NC) using the Multidrop Combi 8 channel dispenser (Thermo Fisher, Waltham, MA, USA). The assay plates are incubated at 37 C for 4 hours to allow the cell attachment. 3 uL of 1:500 LipidTOX Red dye is added using the dispenser, and then 23 nL compounds are added via a Wako Pintool station (Wako Automation, San Diego, CA). Amiodarone, a known PLD inducer, was used as a positive control and DMSO was used as a negative control. The assay plates were then incubated at 37 C for 24 hours.
For fixations, 4 uL of 8% paraformaldehyde fixative solution containing 10 ug/mL Hoechst 33342 in Dulbecco's phosphate-buffered saline (DPBS) is added using a Kalypsys washer/dispenser (Kalypsys, San Diego, CA, USA). After incubation at room temperature for 30 min, the assay plates are washed once with DPBS using a Kalypsys washer/dispenser. The assay plates are then sealed and stored at 4 C before imaging. The fluorescence intensities (595 nm excitation, 615 nm emission for LipidTOX; 352 nm excitation, 461 nm emission for Hoechst 33342) are measured using an ImageXpress Micro Widefield High Content Screening System (Molecular Devices, Sunnyvale, CA, USA) with a 20x Plan Fluor objective. Images are acquired for one site in each well and analyzed with the MetaXpress software (Molecular Devices) using the Transfluor module. Several algorithmic outputs, such as pit count per well, pit count per cell, pit integrated intensity per well, and pit integrated intensity per cell, are used for quantitative image analysis for PLD.
For orientation: In qHTS, concentration-response curves come from the screen itself.
For `N[C@@H](CCC(=O)O)C(=O)O`, the call was inactive.

With `CC(=O)NC(=O)c1ccccc1O`, the result was inactive.

`NCCCC[C@H](N[C@@H](CCc1ccccc1)C(=O)O)C(=O)N1CCC[C@H]1C(=O)O`: the molecule was classed as inactive.

Regarding `CN1CC(=O)N/C1=N/C(=O)Nc1cccc(Cl)c1`, the molecule was classed as inactive.

As for `COc1c(N2CCNC(C)C2)c(F)cc2c(=O)c(C(=O)O)cn(C3CC3)c12` (stereo not given), the molecule was called inactive.

With `CCC1C(=O)OCC1Cc1cncn1C` (stereo not given), the molecule was called inactive.

Consider `NC(=O)N1c2ccccc2CC(=O)c2ccccc21`, for which the molecule was classed as inactive.

For the molecule `CCN[C@H]1C[C@H](C)S(=O)(=O)c2sc(S(N)(=O)=O)cc21`, the call was inactive.

As for `Nc1ccncc1N`, the outcome was inactive.

`CC(=O)N[C@H]1[C@H]([C@H](O)[C@H](O)CO)OC(C(=O)O)=C[C@@H]1N=C(N)N`: the molecule was called inactive.

In the case of `O=C(CO)[C@@H](O)[C@H](O)[C@@H](O)CO`, the molecule was called inactive.

On to `CCOC(=O)OC(C)OC1=C(C(=O)Nc2ccccn2)N(C)S(=O)(=O)c2ccccc21` (stereo not given), for which the molecule was classed as inactive.

As to `CN1CCN(c2cc3c(nn2)Oc2ccccc2N3C)CC1`, the call was inactive.

Take `CC(COc1ccccc1)NN` (stereo not given): the call was inactive.

For `CC1=C(C/C=C(\C)CCC[C@H](C)CCC[C@H](C)CCCC(C)C)C(=O)c2ccccc2C1=O`, the molecule was classed as inactive.

As for `Nc1ccn([C@@H]2O[C@H](CO)[C@@H](O)C2(F)F)c(=O)n1`, the molecule was called inactive.

For the molecule `CN(C)C(=O)Oc1cccc([N+](C)(C)C)c1`, the result was inactive.

Consider `COc1ccccc1OCC1CNC(=O)O1` (stereo not given), for which the PLD induction is 3.13% [at 7.66 µM].

Consider `CC(=O)OCC(=O)[C@@]1(O)[C@H](C)C[C@H]2[C@@H]3CCC4=CC(=O)C=C[C@]4(C)[C@@]3(F)[C@@H](O)C[C@@]21C`, for which the result was inactive.

Turning to `O=C(O)CNC(=O)c1ccccc1`, the molecule was classed as inactive.

Regarding `CO[C@@]1(NC(=O)C(C(=O)O)c2ccc(O)cc2)C(=O)N2C(C(=O)O)=C(CSc3nnnn3C)CO[C@@H]21` (stereo not given in full), the molecule was classed as inactive.

Consider `N[C@H](C(=O)O)[C@@H](O)c1ccc(O)c(O)c1`, for which the call was inactive.

Turning to `Cc1ncc(COP(=O)(O)O)c(C=O)c1O`, the outcome was inactive.

Turning to `CC(=O)N1C[C@H](O)C[C@H]1C(=O)O`, the outcome was inactive.

For the molecule `CC(N)C12CC3CC(CC(C3)C1)C2` (stereo not given), the molecule was classed as inactive.

`Cc1ccnc(NS(=O)(=O)c2ccc(N)cc2)n1`: the outcome was inactive.

In the case of `Cc1ccc(-c2ncc(Cl)cc2-c2ccc(S(C)(=O)=O)cc2)cn1`, the molecule was classed as inactive.

In the case of `CC[N+](C)(CC)CCOC(=O)C1c2ccccc2Oc2ccccc21`, the call was inactive.

In the case of `CC1(C)OC[C@@H](COC(=O)CCc2ccc(OC[C@@H](O)CNCCNC(=O)N3CCOCC3)cc2)O1`, the molecule was classed as inactive.

For the molecule `C[N+]1(C)[C@@H]2CC(OC(=O)[C@H](CO)c3ccccc3)C[C@H]1[C@@H]1O[C@@H]12` (stereo not given in full), the molecule was called inactive.

Consider `CCN[C@@H]1C[C@H](N)[C@@H](OC2OC(CN)=CCC2N)[C@H](O)[C@H]1O[C@H]1OC[C@](C)(O)[C@H](NC)[C@H]1O` (stereo not given in full), for which the molecule was classed as inactive.

Turning to `CC(C)COC(=O)c1ccc(N)cc1`, the call was inactive.

Consider `CCC(C(=O)NC(=O)NC(C)=O)c1ccccc1` (stereo not given), for which the PLD induction was -2.71% [at 7.66 µM].

In the case of `CC[C@H]1OC(=O)[C@H](C)[C@@H](O[C@H]2C[C@@](C)(OC)[C@@H](O)[C@H](C)O2)[C@H](C)[C@@H](O[C@@H]2O[C@H](C)C[C@H](N(C)C)[C@H]2O)[C@](C)(OC)C[C@@H](C)C(=O)[C@H](C)[C@@H](O)[C@]1(C)O`, the molecule was classed as inactive.

As for `C[N+](C)(CCOc1ccccc1)Cc1cccs1`, the outcome was inactive.

As to `CC(C)NNC(=O)c1ccncc1`, the molecule was classed as inactive.

`CCCCc1nc(Cl)c(CO)n1Cc1ccc(-c2ccccc2-c2nn[nH]n2)cc1`: the result was inactive.

As for `C[C@H]1C[C@H]2[C@@H]3CCC4=CC(=O)C=C[C@]4(C)[C@H]3C(=O)C[C@]2(C)[C@@]1(O)C(=O)CO`, the PLD induction is 2.13% [at 7.66 µM].

For `COc1cc(-c2ccc(=O)[nH]n2)ccc1OC(F)F`, the molecule was classed as inactive.

Consider `C[N+](C)(C)CCCCCCCCCC[N+](C)(C)C`, for which the outcome was inactive.
